Results taken from the supplement of paper PMC8728848.
The sample as a whole holds a higher share of the strongest signals than the screen did.

Assays:
Assay in all cases: glycan array binding signal (z-score within array); higher = stronger binding
Details in all cases: glycan notation: IUPAC condensed, linker removed; mutation: R343A
[1] = target: Fuc(a1-2)Gal(b1-3)GalNAc(b1-3)Gal(a1-4)Gal(b1-4)Glc
Procedure, shortened: (§1)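 The binding signal is a Z-score computed within each array. Data were drawn from 3228 arrays in the Consortium for Functional Glycomics database, restricted to those with a known protein sequence. Scores were averaged over arrays of the same protein sequence at different concentrations or buffers, and over linkers, and negative values can be taken as non-binding.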

[2] = target: Fuc(a1-2)Gal(b1-3)GlcNAc(b1-3)Gal(b1-4)Glc
Procedure, shortened: as §1

Fuc(a1-2)Gal(b1-4)GlcNAc = target: Fuc(a1-2)Gal(b1-4)GlcNAc
Procedure, shortened: as §1

Fuc(a1-4)GlcNAc = target: Fuc(a1-4)GlcNAc
Procedure, shortened: as §1

Gal(a1-3)GalNAc = target: Gal(a1-3)GalNAc
Procedure, shortened: as §1

Gal(b1-3)Gal = target: Gal(b1-3)Gal
Procedure, shortened: as §1

[3] = target: Gal(b1-3)GlcNAc(b1-3)Gal(b1-4)Glc
Procedure, shortened: as §1

[4] = target: Gal(b1-4)GalNAc(a1-3)[Fuc(a1-2)]Gal(b1-4)GlcNAc
Procedure, shortened: as §1

Gal(b1-4)Glc = target: Gal(b1-4)Glc
Procedure, shortened: as §1

[5] = target: Gal3S(b1-3)[Fuc(a1-4)]GlcNAc
Procedure, shortened: as §1

[6] = target: GlcNAc(b1-3)Gal(b1-4)GlcNAc(b1-3)Gal(b1-4)GlcNAc
Procedure, shortened: as §1

Kdn(a2-3)Gal(b1-4)GlcNAc = target: Kdn(a2-3)Gal(b1-4)GlcNAc
Procedure, shortened: as §1

[7] = target: Man(a1-2)Man(a1-3)[Man(a1-2)Man(a1-6)]Man
Procedure, shortened: as §1

[8] = target: Man(a1-2)Man(a1-3)[Man(a1-2)Man(a1-6)]Man(a1-6)[Man(a1-2)Man(a1-2)Man(a1-3)]Man
Procedure, shortened: as §1

[9] = target: Man(a1-2)Man(a1-3)[Man(a1-2)Man(a1-6)]Man(a1-6)[Man(a1-2)Man(a1-2)Man(a1-3)]Man(b1-4)GlcNAc(b1-4)GlcNAc
Procedure, shortened: as §1

[10] = target: Man(a1-2)Man(a1-3)[Man(a1-6)]Man(a1-6)[Man(a1-2)Man(a1-3)]Man(b1-4)GlcNAc(b1-4)GlcNAc
Procedure, shortened: as §1

[11] = target: Man(a1-2)Man(a1-6)[Man(a1-3)]Man(a1-6)[Man(a1-2)Man(a1-2)Man(a1-3)]Man
Procedure, shortened: as §1

[12] = target: Man(a1-3)[Man(a1-6)]Man(a1-6)[Man(a1-2)Man(a1-3)]Man(b1-4)GlcNAc(b1-4)GlcNAc
Procedure, shortened: as §1

[13] = target: Neu5Ac(a2-3)Gal(b1-4)GlcNAc(b1-3)Gal(b1-4)[Fuc(a1-3)]GlcNAc
Procedure, shortened: as §1

[14] = target: Neu5Gc(b2-6)Gal(b1-4)GlcNAc
Procedure, shortened: as §1

B1: Surfactant Protein D (Human); Neck + Carbohydrate Recognition Domain (NCRD) (Homo sapiens) (protein)
chain: MLLFLLSALVLLTQPLGYLEAEMKTYSHRTMPSACTLVMCSSVESGLPGRDRDGREGPRGEKGDPGLPGAAGQAGMPGQAGPVGPKGDNGSVGEPGPKGDTGPSGPPGPPGVPGPAGREGALGKQGNIGPQGKPGPKGEAGPKGEVGAPGMQGSAGARGLAGPKGERGVPGERGVPGNTGAAGSAGAMGPQGSPGARGPPGLKGDKGIPGDKGAKGESGLPDVASLRQQVEALQGQVQHLQAAFSQYKKVELFPNGQSVGEKIFKTAQFVKPFTEAQLLCTQAGGQLASPRSAAENAALQQLVVAKNEAAFLSMTDSKTEGKFTYPTGESLVYSNWAPGEPNDDGGSEDCVEIFTNGKWNDAACGEKRLVVCEF
glycan array binding signal (z-score) [1]: -0.236 | glycan array binding signal (z-score) [2]: -0.397 | glycan array binding signal (z-score) (Fuc(a1-2)Gal(b1-4)GlcNAc): -0.207 | glycan array binding signal (z-score) (Fuc(a1-4)GlcNAc): -0.016 | glycan array binding signal (z-score) (Gal(a1-3)GalNAc): -0.163 | glycan array binding signal (z-score) (Gal(b1-3)Gal): -0.274 | glycan array binding signal (z-score) [3]: -0.279 | glycan array binding signal (z-score) [4]: -0.214 | glycan array binding signal (z-score) (Gal(b1-4)Glc): -0.341 | glycan array binding signal (z-score) [5]: 0.046 | glycan array binding signal (z-score) [6]: -0.173 | glycan array binding signal (z-score) (Kdn(a2-3)Gal(b1-4)GlcNAc): -0.194 | glycan array binding signal (z-score) [7]: 9.14 | glycan array binding signal (z-score) [8]: 6.17 | glycan array binding signal (z-score) [9]: -0.269 | glycan array binding signal (z-score) [10]: 9.15 | glycan array binding signal (z-score) [11]: 2.79 | glycan array binding signal (z-score) [12]: 6.5 | glycan array binding signal (z-score) [13]: -0.226 | glycan array binding signal (z-score) [14]: -0.326
